Experimental data as given in PubChem BioAssay (EPA / NIEHS).
The source made the active and inactive calls. The calls were made as follows: active = hit-call score of the fitted dose curve at least 0.9, where 1 is the maximum; inactive = score below 0.9.

How the values were obtained:
[1] = read-out: Matrix Metallopeptidase 1 (MMP1), MMP1 (gene 4312); assay: BSK_hDFCGF_MMP1: BioMAP Diversity Plus: hDFCGF Assay for Matrix Metallopeptidase 1 (MMP1) Biomarker Activity (AID 2283064); settings: primary human foreskin fibroblasts; actives raise or lower the signal
Summary of the method: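 ELISA read-out of MMP1 from human foreskin fibroblasts (primary skin cells), 24 h post-dose. Gain or loss of signal was fitted bidirectionally versus DMSO negative control; cytotoxicity was checked by SRB in parallel cultures.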

[2] = read-out: Vascular cell adhesion molecule 1 (VCAM1), VCAM1 (gene 7412); assay: BSK_hDFCGF_VCAM1: BioMAP Diversity Plus: hDFCGF Assay for Vascular cell adhesion molecule 1 (VCAM1) Biomarker Activity (AID 2283065); settings: primary human foreskin fibroblasts; actives raise or lower the signal;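 as to AC50: VCAM-1 protein level quantified by ELISA after 24 h chemical exposure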
Summary of the method: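 ELISA readout of VCAM-1 on human dermal fibroblast primary cultures, 24 h after chemical exposure. Gain or loss of signal fitted in both directions against DMSO baseline.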

[3] = read-out: Plasminogen activator inhibitor-1 (PAI1), SERPINE1 (gene 5054); assay: BSK_hDFCGF_PAI1: BioMAP Diversity Plus: hDFCGF Assay for Plasminogen activator inhibitor-1 (PAI1) Biomarker Activity (AID 2283066); settings: primary human foreskin fibroblasts; actives raise or lower the signal
Summary of the method: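 Fibroblasts from human foreskin were treated with test chemical. After 24 h, PAI-1 was measured by ELISA. Activity was fitted in both directions relative to DMSO.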

[4] = read-out: Intercellular Adhesion Molecule 1 (ICAM1), ICAM1 (gene 3383); assay: BSK_KF3CT_ICAM1: BioMAP Diversity Plus: KF3CT Assay for Intercellular Adhesion Molecule 1 (ICAM1) Biomarker Activity (AID 2283067); settings: primary human keratinocytes with fibroblasts; actives raise or lower the signal
Summary of the method: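 Cell-surface ICAM-1 was measured by ELISA 24 h after dosing primary human skin keratinocytes co-cultured with fibroblasts. Parallel SRB staining tracked overt cytotoxicity. Gain or loss of signal was fitted relative to DMSO.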

[5] = read-out: Interferon-gamma inducible Protein 10 (IP10), CXCL10 (gene 3627); assay: BSK_KF3CT_IP10: BioMAP Diversity Plus: KF3CT Assay for Interferon-gamma inducible Protein 10 (IP10) Biomarker Activity (AID 2283068); settings: primary human keratinocytes with fibroblasts; actives raise or lower the signal
Summary of the method: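 In a primary skin co-culture of keratinocytes and fibroblasts, IP-10 is quantified by ELISA at 24 h after dosing. SRB staining of parallel wells monitors overt toxicity. Curves are fitted both directions against DMSO.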

[6] = BSK_KF3CT_SRB: Viability Assessment in the BioMAP Diversity Plus: KF3CT Assay (AID 2283069); settings: primary human keratinocytes with fibroblasts;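 also: total protein by sulforhodamine B staining as a cytotoxicity measure; read 24 h after compound addition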
Summary of the method: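 SRB read-out at 560 nm (0.1% stain, TCA-fixed cells) gauges overt cytotoxicity in a human skin keratinocyte–fibroblast co-culture 24 h post-dosing. Signal change was fitted bidirectionally relative to DMSO control.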

[7] = read-out: Interleukin-1 alpha (IL1a), IL1A (gene 3552); assay: BSK_KF3CT_IL1a: BioMAP Diversity Plus: KF3CT Assay for Interleukin-1 alpha (IL1a) Biomarker Activity (AID 2283070); settings: primary human keratinocytes with fibroblasts; actives raise or lower the signal
Summary of the method: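 Primary skin co-culture (keratinocytes, foreskin fibroblasts), 24 h exposure; ELISA for IL-1a; bidirectional curve fit vs DMSO.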

[8] = read-out: TIMP metallopeptidase inhibitor 2 (TIMP2), TIMP2 (gene 7077); assay: BSK_KF3CT_TIMP2: BioMAP Diversity Plus: KF3CT Assay for TIMP metallopeptidase inhibitor 2 (TIMP2) Biomarker Activity (AID 2283071); settings: primary human keratinocytes with fibroblasts; actives raise or lower the signal
Summary of the method: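 Chemicals were dosed onto human skin primary co-cultures of keratinocytes and foreskin fibroblasts, and TIMP-2 was measured by ELISA after 24 hours. Activity in either direction was fitted relative to DMSO.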

[9] = read-out: Transforming growth factor beta 1 (TGFb1), TGFB1 (gene 7040); assay: BSK_KF3CT_TGFb1: BioMAP Diversity Plus: KF3CT Assay for Transforming growth factor beta 1 (TGFb1) Biomarker Activity (AID 2283072); settings: primary human keratinocytes with fibroblasts; actives raise or lower the signal
Summary of the method: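 KF3CT co-culture (keratinocytes + fibroblasts), 24 h exposure → TGF-b1 ELISA → bidirectional fit, DMSO = baseline. Parallel SRB total-protein staining (0.1% SRB, 10% TCA fixation, 560 nm) for cytotoxicity.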

[10] = read-out: C-C motif chemokine 2 (Homo sapiens) (UniProt P13500); assay: BSK_KF3CT_MCP1: BioMAP Diversity Plus: KF3CT Assay for Monocyte Chemoattractant Protein 1 (MCP1/CCL2) Biomarker Activity (AID 2283073); settings: primary human keratinocytes with fibroblasts; actives raise or lower the signal
Summary of the method: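 ELISA read-out of MCP-1, 24 h post-dose, in primary human skin keratinocytes co-cultured with fibroblasts. Parallel SRB staining monitors cytotoxicity; changes fitted both directions relative to DMSO.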

[11] = read-out: Matrix Metallopeptidase 9 (MMP9), MMP9 (gene 4318); assay: BSK_KF3CT_MMP9: BioMAP Diversity Plus: KF3CT Assay for Matrix Metallopeptidase 9 (MMP9) Biomarker Activity (AID 2283074); settings: primary human keratinocytes with fibroblasts; actives raise or lower the signal;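 as to AC50: MMP9 protein level quantified by ELISA in the co-culture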
Summary of the method: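 ELISA read-out of MMP-9 at 24 h post-dosing in a co-culture of human skin keratinocytes and foreskin fibroblasts. Gain or loss of signal was fitted in both directions against DMSO.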

[12] = read-out: urokinase plasminogen activator (uPA), PLAU (gene 5328); assay: BSK_KF3CT_uPA: BioMAP Diversity Plus: KF3CT Assay for urokinase plasminogen activator (uPA) Biomarker Activity (AID 2283075); settings: primary human keratinocytes with fibroblasts; actives raise or lower the signal
Summary of the method: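 Skin co-culture (keratinocytes + foreskin fibroblasts), human primary; 24 h post-dose; uPA by ELISA; gain/loss fit vs DMSO baseline.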

[13] = read-out: E-selectin (Homo sapiens) (UniProt P16581); assay: BSK_LPS_Eselectin: BioMAP Diversity Plus: LPS Assay for Eselectin Biomarker Activity (AID 2283077); settings: primary human HUVEC with PBMC; actives raise or lower the signal
Summary of the method: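 E-selectin ELISA on LPS-stimulated endothelial cell/PBMC co-cultures, read 24 h post-treatment; gains and losses fitted against DMSO. Parallel SRB staining (0.1% SRB after 10% TCA fixation, 560 nm) flags overt cytotoxicity.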

[14] = read-out: Interleukin-8 (IL8), CXCL8 (gene 3576); assay: BSK_LPS_IL8: BioMAP Diversity Plus: LPS Assay for Interleukin-8 (IL8) Biomarker Activity (AID 2283078); settings: primary human HUVEC with PBMC; actives raise or lower the signal
Summary of the method: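 ELISA read-out of IL-8 after 24 h chemical treatment of LPS-activated endothelial/PBMC human primary co-cultures. Changes either up or down relative to DMSO; overt cytotoxicity checked by sulforhodamine B staining in parallel wells.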

[15] = BSK_LPS_SRB: Viability Assessment in the BioMAP Diversity Plus: LPS Assay (AID 2283079); settings: primary human HUVEC with PBMC;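 also: total protein by sulforhodamine B absorbance as a cytotoxicity measure; measured one day after compound addition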
Summary of the method: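 SRB viability endpoint: cells fixed with 10% TCA, stained with 0.1% SRB, read at 560 nm, 24 h post-dose. HUVEC/PBMC co-culture; signal change in either direction scored relative to DMSO.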

[16] = read-out: Interleukin-1 alpha (IL1a), IL1A (gene 3552); assay: BSK_LPS_IL1a: BioMAP Diversity Plus: LPS Assay for Interleukin-1 alpha (IL1a) Biomarker Activity (AID 2283080); settings: primary human HUVEC with PBMC; actives raise or lower the signal
Summary of the method: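 Readout is IL-1a level by ELISA, 24 h post-dose, fitted as gain or loss relative to DMSO. System: LPS-activated human primary co-culture of vascular endothelium and peripheral blood mononuclear cells, with parallel SRB total-protein cytotoxicity.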

[17] = read-out: Monocyte Chemoattractant Protein-1 (MCP1), CCL2 (gene 6347); assay: BSK_LPS_MCP1: BioMAP Diversity Plus: LPS Assay for Monocyte Chemoattractant Protein-1 (MCP1) Biomarker Activity (AID 2283081); settings: primary human HUVEC with PBMC; actives raise or lower the signal;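 as to AC50: secreted MCP-1 protein quantified by ELISA in culture supernatant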
Summary of the method: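 Secreted MCP-1 read by ELISA at 24 h post-dosing in an LPS-activated co-culture of endothelial cells with peripheral blood mononuclear cells. Fits run in both directions, DMSO as baseline; parallel SRB staining tracks overt cytotoxicity.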

[18] = BSK_LPS_PGE2: BioMAP Diversity Plus: LPS Assay for Prostaglandin E2 (PGE2) Biomarker Activity (AID 2283082); settings: primary human HUVEC with PBMC; actives raise or lower the signal;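 as to AC50: secreted prostaglandin E2 measured by ELISA in LPS-stimulated co-culture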
Summary of the method: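 Compounds were added to the LPS co-culture of endothelium and PBMC, and PGE2 was measured by ELISA after 24 h. Responses in either direction were fitted with DMSO as baseline.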

[19] = read-out: Macrophage colony-stimulating factor (MCSF), CSF1 (gene 1435); assay: BSK_LPS_MCSF: BioMAP Diversity Plus: LPS Assay for Macrophage colony-stimulating factor (MCSF) Biomarker Activity (AID 2283083); settings: primary human HUVEC with PBMC; actives raise or lower the signal
Summary of the method: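 Bidirectional fitting against DMSO was applied to M-CSF levels read by ELISA at 24 h post-dose. The system pairs human umbilical vein endothelium with peripheral blood mononuclear cells; parallel SRB staining tracked cytotoxicity.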

CD40, CD40 (gene 958) = assay: BSK_LPS_CD40: BioMAP Diversity Plus: LPS Assay for CD40 Biomarker Activity (AID 2283076); settings: primary human HUVEC with PBMC; actives raise or lower the signal
Summary of the method: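 In the LPS system of human endothelial cells with peripheral blood mononuclear cells, CD40 levels were read by ELISA 24 h post-treatment. Signal changes in either direction were fitted against the DMSO baseline, with parallel SRB protein staining.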

Measured: AC50

Chain of E-selectin (Homo sapiens) (P16581 whole entry, looked up): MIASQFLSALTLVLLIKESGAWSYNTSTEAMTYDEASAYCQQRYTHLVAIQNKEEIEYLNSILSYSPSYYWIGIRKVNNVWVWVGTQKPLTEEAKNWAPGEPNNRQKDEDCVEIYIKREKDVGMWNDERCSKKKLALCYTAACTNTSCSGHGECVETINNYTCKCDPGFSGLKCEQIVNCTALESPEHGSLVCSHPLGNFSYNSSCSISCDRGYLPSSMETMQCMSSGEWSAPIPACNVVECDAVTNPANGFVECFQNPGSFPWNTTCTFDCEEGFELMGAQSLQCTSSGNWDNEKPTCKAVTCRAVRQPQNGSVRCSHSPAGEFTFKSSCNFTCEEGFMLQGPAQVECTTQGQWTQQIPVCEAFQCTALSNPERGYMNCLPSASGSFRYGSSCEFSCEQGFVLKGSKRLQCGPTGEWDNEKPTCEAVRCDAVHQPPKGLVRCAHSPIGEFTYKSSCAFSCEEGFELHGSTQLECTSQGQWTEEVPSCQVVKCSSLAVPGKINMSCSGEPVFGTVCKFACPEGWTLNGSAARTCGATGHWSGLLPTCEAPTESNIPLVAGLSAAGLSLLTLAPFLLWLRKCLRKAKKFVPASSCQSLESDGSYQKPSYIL

CCCCCCCCOC(=O)c1cc(O)c(O)c(O)c1
active: [1] 37.6 µM | [2] 7.8 µM | [3] 15.2 µM | [4] 29.2 µM | [5] 12.3 µM | [6] 15.3 µM | [7] 25.5 µM | [8] 13.2 µM | [9] 8.45 µM | [10] 27.4 µM | [11] 8.92 µM | [12] 18.2 µM | [13] 36.6 µM | [14] 24.6 µM | [15] 25.6 µM | [16] 20 µM | [17] 26.7 µM | [18] 5.32 µM | [19] 31.9 µM

C[C@]12CC[C@@H]3c4ccc(O)cc4CC[C@H]3[C@@H]1CC[C@H]2O
active: [2] 15.4 µM | [15] 9.95 µM | [17] 14.1 µM | [19] 8.61 µM
inactive: all other assays above

Cc1cc(F)ccc1-c1cc(N2CC[C@@H](O)[C@H]2CO)ncc1N(C)C(=O)C(C)(C)c1cc(C(F)(F)F)cc(C(F)(F)F)c1
active: [1] 16.7 µM | [2] 12.6 µM | [3] 11.3 µM | [4] 26.3 µM | [5] 13.2 µM | [6] 13.5 µM | [7] 15 µM | [8] 12.4 µM | [9] 25.1 µM | [10] 14.9 µM | [11] 12.3 µM | [12] 12.7 µM | CD40, CD40 (gene 958) 8.65 µM | [13] 11.3 µM | [14] 10.8 µM | [15] 11.3 µM | [16] 9.95 µM | [17] 10.8 µM | [19] 10.8 µM
inactive: [18]

CCOC(=O)O[C@H](C)OC(=O)c1ccc2c(c1)cc(C(=O)NC1CCN(C(C)C)CC1)n2Cc1cc(-c2ccc(Cl)s2)on1
active: [1] 6.2 µM | [2] 3.74 µM | [3] 3.81 µM | [4] 9.05 µM | [5] 10.4 µM | [6] 6.24 µM | [7] 6.3 µM | [8] 7.43 µM | [9] 6.7 µM | [10] 5.86 µM | [11] 8.39 µM | [12] 8.14 µM | CD40, CD40 (gene 958) 6.74 µM | [13] 10.4 µM | [14] 6.76 µM | [15] 5.61 µM | [16] 6.55 µM | [17] 8.72 µM | [18] 7.65 µM | [19] 6.43 µM

CC1(C)NC(=O)N(c2ccc([N+](=O)[O-])c(C(F)(F)F)c2)C1=O
not listed: CD40, CD40 (gene 958)
inactive: all other assays above
